# Source: PubChem BioAssay
# Most compounds without a hit are left out; they make up all but 4.8% or so of the library.
# SMARCA2 act: activators of SMARCA2 function; AID 652017; hit rate 1% among 370,000; activation, % at 9.1 µM; MG213 cells, MMTV-luciferase reporter, dexamethasone, overnight; in the data active means activation above about 7.8%;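 further: 0% = vehicle wells and 100% = reference activator wells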
# ssDAF12 agonist: S. stercoralis DAF-12 activation, primary screen; hit rate 1% among 370,000; HEK293 ssDAF-12/GRIP1 lit1-tk-luc reporter, luminescence; % of 3 µM dafachronic acid response; activation, % at 6.8 µM; AID 652126;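 active means activation above the mean over all tested compounds plus 3 SD, cut at about 0.9% in these data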;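 further: 0% = DMSO-only wells and 100% = 3 µM delta7-dafachronic acid wells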
# hcDAF-12 act: activates DAF-12 receptor from parasite H. contortus; HEK293 hcDAF-12 lit1-tk-luc reporter, luminescence; 0% DMSO, 100% Δ7-dafachronic acid; activation, % at 6.8 µM; hit rate 1.4% among 370,000;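 active means activation above the mean of all tested compounds plus 3 SD, cut at about 5.5% in these data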;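 further: 100% = response to 3 µM Δ7-dafachronic acid high control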
# DAX1 inh-1: DAX1 (NR0B1) inhibition, primary screen; HEK293T StAR-luciferase reporter, SF-1/DAX-1 repression relief; inhibition, % at 6.8 µM; hit rate 1.1% among 370,000; AID 652010;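 active means inhibition above the mean over all tested compounds plus 3 SD, cut at about 3.6% in these data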;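 further: 0% = DAX-1 cells with DMSO and 100% = cells lacking DAX-1 with DMSO; higher inhibition means more luminescence from relief of DAX-1 repression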
# DAX1 inh-2: NR0B1 (DAX1) inhibition | P51843 | HEK293 Gal4-DAX1 luciferase reporter, luminescence | hit rate 0.99% among 340,000 | inhibition, % at 6.75 µM;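 active means inhibition above the mean over all tested compounds plus 3 SD, cut at about 4.2% in these data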;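 further: 0% = DAX1-transfected cells with DMSO and 100% = empty-vector control cells with DMSO; inhibition shows as a rise in luminescence from relieved DAX1 repression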
# Target sequence (P51843 207-470 limits assumed): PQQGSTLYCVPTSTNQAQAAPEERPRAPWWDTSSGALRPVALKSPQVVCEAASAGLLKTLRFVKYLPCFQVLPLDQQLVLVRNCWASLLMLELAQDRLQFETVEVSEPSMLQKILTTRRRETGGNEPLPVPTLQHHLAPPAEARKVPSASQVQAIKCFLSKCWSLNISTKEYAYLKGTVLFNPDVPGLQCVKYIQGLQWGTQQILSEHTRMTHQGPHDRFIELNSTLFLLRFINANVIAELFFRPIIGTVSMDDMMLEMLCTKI
# hgDAF12 agonist: activates the H. glycines DAF-12 receptor ligand-binding domain. HEK293 GAL4-hgDAF12 UAS-luciferase reporter, agonist luminescence; normalized to butyrate control. activation, % at 6.8 µM. hit rate 1.8% among 370,000;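 active means activation above a cutoff set at the mean of all screened compounds plus 3 SD, cut at about 10% in these data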;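 further: 0% = DMSO wells and 100% = sodium butyrate wells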
# LXR ag: activates human LXR-beta, counter-screen for hcDAF-12 agonists | shares compounds with hcDAF-12 act | HEK293 Gal4-LXR tk-luc reporter, luminescence, 24 h; normalized: DMSO 0%, positive control 100% | activation, % at 6.8 µM | 3,400 tested, under 10 active | AID 743027;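 active means mean percent activation of the reporter above a cutoff set as the average over tested compounds plus their standard deviation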
# Target sequence (P55055 whole entry, looked up, the tested form may be a part): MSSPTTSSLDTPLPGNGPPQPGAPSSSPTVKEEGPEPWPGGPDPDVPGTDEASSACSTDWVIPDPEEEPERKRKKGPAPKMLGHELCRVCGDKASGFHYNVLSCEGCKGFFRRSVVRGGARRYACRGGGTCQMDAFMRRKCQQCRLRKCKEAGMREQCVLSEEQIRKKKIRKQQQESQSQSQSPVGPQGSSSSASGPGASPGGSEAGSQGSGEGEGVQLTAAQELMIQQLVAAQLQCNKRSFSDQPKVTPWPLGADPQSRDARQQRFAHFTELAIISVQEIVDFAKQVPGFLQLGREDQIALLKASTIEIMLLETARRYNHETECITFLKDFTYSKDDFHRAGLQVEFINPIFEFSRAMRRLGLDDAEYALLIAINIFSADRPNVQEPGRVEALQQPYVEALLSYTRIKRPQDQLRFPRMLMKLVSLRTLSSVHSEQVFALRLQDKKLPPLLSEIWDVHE
# hcDAF12 conf: confirmation of H. contortus DAF-12 agonists. shares compounds with hcDAF-12 act. HEK293 hcDAF-12 lit1-tk-luc reporter, luminescence; % of Δ7-dafachronic acid response. activation, % at 6.8 µM. hit rate 61% among 3,400;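 active means mean activation across triplicate tests above the threshold derived from the earlier primary screen, cut at about 5.5% in these data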;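 further: 0% = DMSO only wells and 100% = 3 µM Δ7-dafachronic acid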
# hgDAF12 ag: hgDAF-12 agonism, confirmation assay | shares compounds with hgDAF12 agonist | HEK293 GAL4-hgDAF12 luciferase reporter, agonist mode; percent of butyrate response | activation, % at 6.8 µM | hit rate 80% among 3,300 | AID 743050;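 active means mean activation over triplicate wells above the hit cutoff derived from the earlier primary screen, cut at about 11% in these data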;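 further: 0% = DMSO low control and 100% = 2 mM sodium butyrate high control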
# LXR ag 2: activates human LXR-beta, counter-screen for DAF-12 agonists; AID 743051; activation, % at 6.8 µM; 3,300 tested, under 10 active; HEK293 Gal4-LXR luciferase reporter, 24 h; shares compounds with hgDAF12 agonist;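 active means mean activation of the triplicate above a set limit carried over from the primary screen, none filed active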
# Numbers without * were called inactive; x = no result shown.
SMILES,SMARCA2 act,ssDAF12 agonist,hcDAF-12 act,DAX1 inh-1,DAX1 inh-2,hgDAF12 agonist,LXR ag,hcDAF12 conf,hgDAF12 ag,LXR ag 2
Nc1nc(-c2cccnc2)nc2sc3c(c12)CCCC3,5.7,1.5*,8.7*,4.5*,1.6,19.6*,1.4,4.0,15.4*,0.8
CC(C)(C)CC(=O)NC(=S)Nc1ccccc1[N+](=O)[O-],-3.9,-1.8,-1.9,-1.7,0.3,-1.3,x,x,x,x
COc1cccc(NC(=O)c2cc(OC)c(OC)c(OC)c2Br)c1,0.5,-1.6,0.0,-0.7,0.4,-2.5,x,x,x,x
COc1ccc(C(=O)Nc2nc3ccc(OC)cc3s2)cc1,3.8,-0.8,1.2,0.6,1.7,7.6,x,x,x,x
CCc1ccc(/C=C/C(=O)NC2=NCCS2)cc1,x,0.2,3.7,x,x,10.0,x,x,x,x
O=C(c1ccco1)N1CCN(S(=O)(=O)c2c(Cl)cccc2Cl)CC1,1.2,-1.1,-2.3,-0.2,-0.1,-0.6,x,x,x,x
Cc1cccc(Nc2nc(-c3ccc(F)cc3)cs2)n1,3.0,2.8*,13.4*,2.9,9.3*,15.8*,1.6,9.6*,17.7*,0.9
COc1ccccc1N1CCN(C(=O)c2cc3c(s2)-c2ccccc2OC3)CC1,-1.7,-0.9,0.6,-0.1,2.1,2.8,x,x,x,x
C/C(=N\Nc1ccc(C(=O)O)cc1)c1ccc(Cl)s1,3.9,1.1*,8.2*,3.0,-0.6,16.2*,1.4,11.0*,20.3*,0.9
Cn1c2nc3ccccc3c-2nc2ccccc21,5.7,0.3,8.3*,2.2,2.3,15.7*,-0.1,6.7*,15.1*,0.2
Cc1cc(C)cc(NC(=O)Nc2ccc3c(c2)CCC3)c1,-2.2,-1.5,-1.8,0.6,0.3,3.5,x,x,x,x
Cc1ccc(NC(=S)N2CCCC2)cc1,1.0,-0.6,-0.7,0.9,2.2,7.6,x,x,x,x
Oc1ccc(/C=N/Nc2cccc(Cl)n2)c(O)c1,6.6,2.2*,10.1*,1.5,6.3*,14.2*,0.9,2.4,19.1*,0.6
Fc1ccc(N=Cc2ccc[nH]2)cc1,3.6,-1.1,0.3,0.0,2.0,2.9,x,x,x,x
COc1ccccc1OCCCCNC(C)(C)C,-1.3,-1.4,1.1,0.7,-0.1,1.5,x,x,x,x
COC1=C/C(=C/c2c(O)c(C#N)c3ccccn23)C=CC1=O,1.4,0.9*,11.2*,2.2,3.7,13.6*,0.0,3.6,11.2*,0.3
C1CCCC(N2CCNCC2)CC1,4.7,-1.5,-1.7,-0.5,0.9,1.0,x,x,x,x
COC(=O)c1cccc(-c2ccc(C(c3c(C)[nH][nH]c3=O)c3c(C)[nH][nH]c3=O)o2)c1,-4.2,-1.3,0.0,-1.5,-1.1,-4.3,x,x,x,x
CCOC(=O)c1c(NC(=O)CSc2nnnn2-c2ccccc2)sc2c1CCC(C)C2 (stereo not given),-1.6,-0.9,-0.7,0.8,-0.1,-1.3,x,x,x,x
COC(=O)c1cc2c(s1)-c1ccc(OC)cc1CC2,3.3,-0.4,7.1*,1.0,7.7*,6.1,0.3,4.4,x,x
CCCCNC(=O)c1nc(C2CCN(S(=O)(=O)c3ccc(F)c(F)c3)CC2)oc1-c1ccccc1,3.2,-1.2,-0.1,0.8,x,4.0,x,x,x,x
CCc1ccc(C2c3[nH]c4ccccc4c3CCN2C(=O)CNC(N)=O)cc1 (stereo not given),2.5,-0.8,2.0,-0.4,-0.9,1.6,x,x,x,x
CCc1c(C)nc2ncnn2c1N1CCC(C(=O)N2CCN(c3ccc(F)cc3)CC2)CC1,-1.8,-1.9,-2.0,-1.0,-0.3,-4.1,x,x,x,x
C/C(=N/NC(=O)c1cccs1)c1c(C)[nH]n(-c2nc3ccccc3s2)c1=O,-0.1,0.0,7.7*,4.0*,-2.8,16.9*,0.9,4.6,8.6,0.4
CCc1ccc(C2CC(c3ccco3)=NN2S(C)(=O)=O)cc1 (stereo not given),7.3,1.3*,9.2*,3.4,2.2,17.9*,1.3,8.9*,18.0*,1.0
SMILES,SMARCA2 act,ssDAF12 agonist,hcDAF-12 act,DAX1 inh-1,DAX1 inh-2,hgDAF12 agonist,LXR ag,hcDAF12 conf,hgDAF12 ag,LXR ag 2
Cc1c(-c2ccc(Br)cc2)nc2ccccn12,6.3,1.4*,8.4*,4.0*,1.4,14.7*,1.1,7.5*,15.3*,0.8
CCOc1ccc(NC(=O)c2nsc(Cl)c2Cl)cc1,2.5,0.9*,7.2*,4.4*,3.9,18.2*,1.2,6.6*,17.9*,0.7
Cc1ccc(CSc2ccc(-c3cccs3)nn2)cc1,3.9,-1.3,0.1,0.6,3.0,5.3,x,x,x,x
CCn1cnc2cc(NCc3nc4ccccc4n3Cc3ccccc3)ccc21,-0.9,-1.9,-0.7,0.2,1.1,-2.2,x,x,x,x
O=C(Cc1nnc(NC(=O)Nc2ccccc2)s1)Nc1ccccc1,-2.5,-0.9,0.3,-0.4,x,0.1,x,x,x,x
NC(=O)c1c(NC(=O)C2c3ccccc3Oc3ccccc32)sc2c1CCCCC2,1.2,-1.3,-1.0,-0.3,-1.2,-1.2,x,x,x,x
Cn1nc(C(=O)N2CCc3ccccc3C2)c2ccccc2c1=O,1.6,-0.1,0.1,-1.2,2.2,1.8,x,x,x,x
Fc1ccccc1N1CCN(c2cnc3ccccc3n2)CC1,5.6,0.6,6.6*,2.8,-0.8,19.1*,1.4,4.7,17.1*,0.8
Cc1cccc(NC(=O)CSc2nnnn2-c2cccnc2)c1,4.6,-0.6,0.2,0.0,1.5,-2.6,x,x,x,x
c1ccc(-c2ccc(-c3ccccc3)[nH]2)cc1,2.0,-0.1,6.8*,3.1,2.9,18.9*,0.6,3.0,14.6*,0.5
c1ccc([C@H]2CN3C(=N2)Sc2ccccc23)cc1,7.0,2.5*,13.4*,3.5,2.3,16.1*,1.4,14.6*,24.2*,1.0
Cc1c(-c2nc(N)nc(Nc3ccccc3F)n2)oc2ccccc12,3.9,0.9*,7.5*,3.7*,3.7,14.4*,1.6,7.3*,17.9*,1.0
CC(=O)c1cc2c(C)c(C(=O)c3ccccc3)oc2cc1O,3.4,1.7*,7.5*,4.0*,1.4,26.4*,1.8,5.8*,21.1*,1.1
O=C(/C=C/Nc1ccccc1)c1ccc(Cl)cc1Cl,5.2,1.1*,8.0*,3.5,4.1,15.3*,1.5,5.0,25.9*,1.1
